Laboratory results from PubChem BioAssay (EPA / NIEHS).
“And” between values parts separate entries of the source, which are not always exact repeats. Equal values may be shown once. Results filed as inconclusive are left out. A structure can be active in one record and inactive in another. The source made the active and inactive calls. Rule for the calls: active = hit-call score of the fitted dose curve at least 0.9, where 1 is the maximum; inconclusive = response in the unintended direction; inactive = score below 0.9.

Experiments:
[1] = ATG_XTT_Cytotoxicity: Cytotoxicity Assessment in the Attagene TRANS-FACTORIAL HepG2 Assay (AID 2283584);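 for AC50: cells exposed to compound for 24 h before reading; active means loss of viability signal versus DMSO baseline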
Outline: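 XTT readout of cell number in transfected HepG2 cells, 24 h post-dosing; DMSO serves as negative control and baseline, with activity taken as loss of viability signal.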

[2] = TOX21_p53_BLA_p2_viability: Viability Assessment in the Tox21 HCT-116 p53 Agonism Beta-lactamase Assay, Phase 2 (AID 2283591);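 note: compound exposure lasted 16 h at 37 °C; actives lower the ATP signal meaning cytotoxicity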
Outline: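 Cytotoxicity readout: CellTiter-Glo ATP luminescence, 30 min at room temperature, after the beta-lactamase read. Cells were HCT116 exposed 16 h at 37C to compounds pin-transferred at 217-fold dilution from DMSO stocks.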

Cc1cccc(C(=O)O)c1
outcome [1]: inactive
outcome [2]: inactive

CCCCC(CC)COC(=O)c1ccccc1O (stereo not drawn)
outcome [1]: inactive
outcome [2]: inactive

N#CCc1ccc(Cl)cc1Cl
outcome [1]: inactive
outcome [2]: inactive

Nc1nc2ccccc2[nH]1
outcome [1]: inactive
outcome [2]: inactive

c1ccc(CCCc2ccncc2)cc1
outcome [1]: inactive
outcome [2]: inactive

C=CC(C)(C)C
outcome [1]: inactive
outcome [2]: inactive

O=C1CCCCCCCCCCCCCCCO1
outcome [1]: inactive
outcome [2]: inactive

COC(=O)c1ccc2cc(C(=O)OC)ccc2c1
outcome [1]: inactive
outcome [2]: inactive

O=C1c2cccc(O)c2C(=O)c2c(O)cc(CO)cc21
outcome [1]: inactive
outcome [2]: inactive

CC(=O)Nc1ccc2c(c1)Cc1cc(NC(C)=O)ccc1-2
outcome [1]: inactive
outcome [2]: inactive

Nc1ccc(N)c(Cl)c1
outcome [1]: inactive
outcome [2]: inactive

CC(C)(c1cc(Br)c(OCCO)c(Br)c1)c1cc(Br)c(OCCO)c(Br)c1
AC50 [1]: 23.3 µM (active)
AC50 [2]: 37.3 µM (active)

Nc1ncn([C@@H]2O[C@H](CO)[C@@H](O)[C@H]2O)c(=O)n1
outcome [2]: inactive

O=C(/C=C/C=C/c1ccc2c(c1)OCO2)N1CCCCC1
outcome [2]: inactive

Cc1cc(=O)n(-c2ccccc2)n1C
outcome [2]: inactive

CC/C=C\CCOC(=O)CCCCC
outcome [2]: inactive

O=C(O)CCCCCCCCCC(=O)O
outcome [2]: inactive

Nc1ccc(Cl)cc1Cl
outcome [2]: inactive

CC1=Nc2ccc3ccccc3c2C1(C)C
outcome [2]: inactive

C[C@]12CCC(=O)C=C1CC[C@@H]1[C@@H]2C(=O)C[C@@]2(C)[C@H]1CC[C@]2(O)C(=O)CO
outcome [2]: inactive

CC(C)(Oc1ccc(C2CC2(Cl)Cl)cc1)C(=O)O (stereo not drawn)
outcome [2]: inactive

CCOC(=O)N1CCC(=C2c3ccc(Cl)cc3CCc3cccnc32)CC1
AC50 [1]: 47.5 µM (active)
AC50 [2]: 69.7 µM (active) and 36.8 µM (active)

COC(=O)/C=C\C(=O)O
outcome [2]: inactive

COc1cc(NC(=O)CC(C)=O)c(OC)cc1Cl
AC50 [2]: 18.8 µM (active)
outcome [2]: inactive

Cc1cc(O)c(Cl)c(C)c1Cl
AC50 [2]: 57 µM (active)

c1ccc(-c2ccccn2)nc1
outcome [2]: inactive

O=C1CCCN1CCO
outcome [2]: inactive

[Cl][Nd]([Cl])[Cl]
outcome [2]: inactive

C=CCOc1c(Br)cc(Br)cc1Br
outcome [2]: inactive

C=CC(=O)OCCC(=O)O
outcome [2]: inactive

C[C@]12C=CC(=O)C=C1CC[C@@H]1[C@@H]2[C@@H](O)C[C@@]2(C)[C@H]1CC[C@]2(O)C(=O)CO
outcome [2]: inactive

CC(C)=CCCC(C)C=O (stereo not drawn)
outcome [2]: inactive

CCCCCCCCC(=O)OCC
outcome [1]: inactive
outcome [2]: inactive

SCCc1cnccn1
outcome [2]: inactive

[Cl][In]([Cl])[Cl]
outcome [2]: inactive

CC1(C)O[C@@H]2C[C@H]3[C@@H]4C[C@H](F)C5=CC(=O)CC[C@]5(C)[C@H]4[C@@H](O)C[C@]3(C)[C@]2(C(=O)CO)O1
outcome [1]: inactive
outcome [2]: inactive

CC(=O)Nc1nnc(S(N)(=O)=O)s1
outcome [2]: inactive

O=C(Nc1cccc(C(F)(F)F)c1)c1cc(Br)cc(Br)c1O
AC50 [2]: 747 nM (active) and 1.12 µM (active)

O=C(c1ccccc1)c1ccc(O)c(O)c1O
outcome [2]: inactive

O=[N+]([O-])C1(Br)COCOC1
outcome [2]: inactive

C=CC(=O)OCCOC(=O)C=C
outcome [2]: inactive

O=C1OC(=O)c2cc(Oc3ccc4c(c3)C(=O)OC4=O)ccc21
outcome [2]: inactive

N#[N+]c1ccc2c(S(=O)(=O)[O-])cccc2c1O
outcome [1]: inactive
outcome [2]: inactive

O=C(O)c1ccccc1Nc1cccc(C(F)(F)F)c1
outcome [1]: inactive
outcome [2]: inactive

CC(C)=CCC/C(C)=C\C#N
outcome [2]: inactive

Nc1ccc(-c2ccc(F)cc2)cc1
outcome [2]: inactive

FC(F)(F)C(=NOCC1OCCO1)c1ccc(Cl)cc1
outcome [1]: inactive
outcome [2]: inactive

CC(C)CC(O)Cc1ccccc1 (stereo not drawn)
outcome [1]: inactive
outcome [2]: inactive

O=C(Nc1ccccc1)c1ccccc1O
outcome [2]: inactive

C=C[C@](C)(O)CC[C@@H]1[C@@]2(C)CCCC(C)(C)[C@@H]2CC[C@@]1(C)O
AC50 [1]: 119 µM (active)
AC50 [2]: 47.1 µM (active)

Cc1ccc([N+](=O)[O-])cc1S(=O)(=O)O
outcome [2]: inactive

C[Si](C)(CCCN)O[Si](C)(C)CCCN
outcome [2]: inactive
